About 83,000 compounds went through this panel and 20% of them were active in at least one assay; those are over-represented in the sample as a whole.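 Note: values are percent growth. 100 is the growth of untreated cells, values between 100 and 0 indicate rising inhibition; between -100 and 0 indicates cell death.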 Unmarked numbers belong to inactive results. Calls of active or inactive are those of the source.
tested on: BT-549 breast; experiment: NCI-60 one-dose screen, 48 h (100 = growth as untreated, 0 = no growth, -100 = all killed); details: 10 µM
Procedure: Growth inhibition of the BT-549 human tumor cell line is measured as a screen for anti-cancer activity. Cells are grown in 96 well plates and exposed to the test compound for 48 hours. Compounds are tested at a single concentration, which is 10^-5 M for most compounds. The reported endpoint is percent growth (GI% or GIPRCNT), where numbers from 0 - 100% represent growth inhibition, and numbers from -100% - 0 represent cell death. For example, a value of 40 represents 60% growth inhibition. A value of 0 means no net growth occurred over the course of the experiment. A value of -40 indicates 40% of cells at the beginning of the experiment died by the end of the experiment. A value of -100 means all cells are dead at the end of the experiment.
NCI-60 Human Tumor Cell Lines Screen was performed using the standard one-dose NCI protocol, which is described in more detail at https://dtp.cancer.gov/discovery_development/nci-60/default.htm.
Compounds with GIPRCNT values below 10 were considered active. Activity score was based on GIPRCNT using the following formula: […]
Score is 0 for GIPRCNT values of 100 or above, 50 for GIPRCNT values of 0, and 100 for GIPRCNT values of -100.

| SMILES | growth |
| --- | --- |
| O=S(=O)(Nc1ccccn1)c1ccc(N=Nc2ccc(O)c3ncccc23)cc1 | 1.2% (active) |
| COc1ccc(C2=Nc3c(C)nn(-c4ccccc4)c3NC(c3ccc(Oc4ccnc5cc(Cl)ccc45)c(OC)c3)C2)cc1 (stereo not given) | 93% |
| COc1ccc(C(=O)/C=C/c2cc(-c3cc(OC)c(OC)c(OC)c3)n[nH]2)cc1 | 14.4% |
| O=C(C[n+]1ccccc1)c1ccc2ccccc2c1 | 100% |
| Cc1cc(O)c(C(C)(C)C)cc1Sc1cc(C(C)(C)C)c(O)cc1C | 65.9% |
| O=C(Nc1cccc(-n2cc(-c3ccncc3)c(-c3cc(O)cc(Cl)c3)n2)c1)c1cc(C(F)(F)F)cc(C(F)(F)F)c1 | 73.4% |
| N#CCCN(NC(=O)OCc1ccccc1)C(=O)OCc1ccccc1 | 109% |
| c1ccc([C@H]2CN3CCSC3=N2)cc1 | 102% |
| Cc1cc(N(CCCNc2ccnc3cc(Cl)ccc23)Cc2cccs2)nc(Cl)n1 | 33.7% |
| CC1(C)N=C(N)N=C(N)N1c1ccc(CCc2ccccc2)c(Cl)c1 | 35.6% |
| c1ccc2c(c1)oc1c3cccnc3ccc21 | 79.7% |
| CCOCCOCCOCCOCCOCCOCCOCCOCCOCCO (tested in a mixture with another compound) | -52.7% (active) |
| CCCCCCCCCCCCCCCCCCOCC(COCCOCC[N+]1(CCCCCC(=O)[O-])CCCC1)Oc1ncccn1 (stereo not given) | 33.8% |
| Nc1ccc2c(c1)Cc1cc(N)c(Br)cc1-2 | 94.4% |
| CN(C)CCCn1c(=O)c2ccccc2c2cnc3[nH]ccc3c21 | 34.1% |
| COc1ccc(-n2c(SCc3cc(OC)c(OC)c(OC)c3)nc3ccc(C)cc3c2=O)cc1 | 71.5% |
| CC/C(=N\N=C(/CC)c1ccc(Br)cc1)c1ccc(Br)cc1 | 91.1% |
| NC(=O)SCC(=O)Nc1ccc(S(N)(=O)=O)cc1 | 111% |
| NC(=S)N=Nc1c(O)c2ccccc2c2ccccc12 | 49.5% |
| Cc1cccc2c(NCCN(C)C)c3cccc(C(=O)NCCN(C)C)c3nc12 | 18.2% |

| SMILES | growth |
| --- | --- |
| CC/C(=C(/c1ccc(OCCN(C)C)cc1)c1ccc(OC(=O)CCCCC(=O)c2c(C)[nH]c(/C=C3\N=C(c4ccc[nH]4)C=C3OC)c2C)cc1)c1ccccc1 | 60.8% |
| Cc1ccc(-c2n[nH]c(=O)c3noc(-c4ccc(C)cc4)c23)cc1 | 38.3% |
| CC[C@H](C)C(=O)O[C@H]1CCC=C2C=C[C@H](C)C(CCC3C[C@@H](O)CC(=O)O3)[C@H]21 (stereo not given in full) | 78.2% |
| c1ccc(CSc2nnc3c4c5c(sc4nc(-c4cccnc4)n23)CCCCCC5)cc1 | 41.1% |
| N#CSCC1CC(O)(c2ccccc2)CC(c2ccc(Cl)cc2)O1 (stereo not given) | -11.5% (active) |
| COc1cc(/C=N/NC(=O)c2ccccc2Nc2ccnc(C(F)(F)F)c2)ccc1O | 116% |
| O=C(Nc1nc2ccc(F)cc2s1)c1cc(-c2ccc(F)cc2)n2nc(-c3ccccc3)cc2n1 | 88% |
| CCCCOC(=O)Oc1ccc(C(=O)Oc2ccc(OCC)cc2)cc1 | 85.9% |
| N#CCCN1C/C(=C/c2ccc(Cl)cc2)C(=O)/C(=C/c2ccc(Cl)cc2)C1 | -24.5% (active) |
| O=C(/C=C/c1cc2ccccc2[nH]c1=O)c1ccc2c(c1)OCO2 | 84.2% |
| O=C(Nc1cccc(-n2cc(-c3ccncc3)c(-c3ccc(O)c(Cl)c3)n2)c1)Nc1cccc(C(F)(F)F)c1 | 13.3% |
| CCN(CC)CCSCCCNc1c2ccc(Cl)cc2nc2ccc(OC)cc12 | 5.29% (active) |
| O=C1OCC2=C1C(c1ccc(Cl)c(Cl)c1)c1cc3c(cc1N2CCO)OCCO3 (stereo not given) | 60.4% |
| O=C(CCCCC(=O)Nc1ccc2c(c1)/C(=C/c1ccc[nH]1)C(=O)N2)NO | 97.1% |
| COc1ccc2c(c1)C(=O)c1c-2c(OCCN(C)C)nc2cc(OC)c(OC)cc12 | 89.9% |
| O=C1/C(=C\c2ccc(Br)cc2)CN(C(=O)c2ccccc2F)C/C1=C\c1ccc(Br)cc1 | -0.615% (active) |
| CC(C)N(CCNc1nc(C(Cl)(Cl)Cl)nc2cc(Cl)ccc12)C(C)C | 21.3% |
| COc1ccc(-c2nc3sc(C4CC4)nn3c2/C=C2/C(=O)Nc3ccc(OC)cc32)cc1 | 40.1% |
| CCN(CC)CCOc1nc2ccccc2c2c1-c1ccc(OC)cc1C2=O | 60.8% |
| COC(=O)c1c(-c2ccccc2)csc1NC(=O)c1c(-c2ccccc2)noc1C | 59.2% |
